# Reference: PubChem BioAssay (Tox21)
# “And” between values parts separate entries of the source, which are not always exact repeats. Equal values may be shown once. Inconclusive results are not listed. Where a call stands in place of a potency, no number is given. A structure can be active in one record and inactive in another. The source made the active and inactive calls. Unless noted, the call rests on the fitted dose curve; in most records, active means well fitted curve in the direction sought with a large enough effect in the repeat runs; inconclusive means weak or mixed curves; inactive means no such curve, though single readings can be large; an effect the other way counts as inactive or inconclusive.
# What was measured:
# [1] = qHTS assay to identify small molecule antagonists of the estrogen related receptor (ERR) signaling pathway from Tox21 library - cell viability counter screen (AID 1224834); further: nearly all actives have a fitted effect of over 30% in size; further: potency means the concentration at half of the fitted maximal effect
# Outline: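 Cytotoxicity of test substances is gauged in the same ERR cells used for the antagonist screen, after 17.5 h of compound treatment at 37 C, by CellTiter-Fluor fluorescence measured after 30 min.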
# [2] = molecular target: Luciferin 4-monooxygenase (Photinus pyralis) (UniProt P08659); assay: qHTS assay to identify small molecule inhibitors of firefly luciferase (AID 1224835); further: nearly all actives have a fitted effect of over 25% in size; further: potency means the concentration at half of the fitted maximal effect
# Sequence of Luciferin 4-monooxygenase (Photinus pyralis) (P08659 whole entry, looked up): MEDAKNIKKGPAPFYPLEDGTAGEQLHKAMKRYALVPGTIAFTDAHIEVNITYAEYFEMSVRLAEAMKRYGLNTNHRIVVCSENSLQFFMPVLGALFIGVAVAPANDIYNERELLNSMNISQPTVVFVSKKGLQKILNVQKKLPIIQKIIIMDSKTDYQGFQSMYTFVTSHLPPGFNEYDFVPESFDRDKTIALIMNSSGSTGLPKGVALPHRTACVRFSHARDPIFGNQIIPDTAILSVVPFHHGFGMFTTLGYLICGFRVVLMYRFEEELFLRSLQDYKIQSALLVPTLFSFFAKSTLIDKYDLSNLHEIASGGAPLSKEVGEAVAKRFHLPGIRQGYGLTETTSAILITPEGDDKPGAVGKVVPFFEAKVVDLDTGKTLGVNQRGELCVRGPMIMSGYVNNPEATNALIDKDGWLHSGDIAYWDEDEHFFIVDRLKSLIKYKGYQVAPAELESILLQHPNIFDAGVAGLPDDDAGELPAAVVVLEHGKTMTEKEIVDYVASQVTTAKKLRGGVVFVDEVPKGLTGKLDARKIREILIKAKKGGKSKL
# Outline: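 Biochemical qHTS: compounds run as interplate titrations against purified firefly enzyme, with D-luciferin and ATP each at its KM concentration. Light output recorded by CCD imaging.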
# [3] = qHTS assay to identify small molecule agonists of the constitutive androstane receptor (CAR) signaling pathway - cell viability counter screen (AID 1224836); further: nearly all actives have a fitted effect of over 45% in size
# Outline: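 Compound titrations (15 concentrations) went onto HepG2-CYP2B6-hCAR cells 4 h after seeding, alongside PK11195 at a final 0.75 uM; a 23 h, 37 C/5% CO2 incubation preceded CellTiter-Fluor viability measurement.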
# [4] = qHTS assay to identify small molecule antagonists of the constitutive androstane receptor (CAR) signaling pathway - cell viability counter screen (AID 1224837); further: nearly all actives have a fitted effect of over 45% in size
# Outline: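 Multiplexed cytotoxicity read-out for the CAR antagonist screen: double-stable HepG2-CYP2B6-hCAR cells co-treated with 50 nM CITCO (final) and compound over 15 concentrations, incubated 23 hr, then assessed by CellTiter-Fluor fluorescence.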
# [5] = molecular target: Thyrotropin receptor (Homo sapiens) (UniProt P16473); assay: qHTS assay to identify small molecule agonists of the thyroid stimulating hormone receptor (TSHR) signaling pathway (AID 1224843; calls by dose curve; further: nearly all actives have a fitted effect of over 45% in size; further: potency means the concentration at half of the fitted maximal effect)
# Sequence of Thyrotropin receptor (Homo sapiens) (P16473 whole entry, looked up): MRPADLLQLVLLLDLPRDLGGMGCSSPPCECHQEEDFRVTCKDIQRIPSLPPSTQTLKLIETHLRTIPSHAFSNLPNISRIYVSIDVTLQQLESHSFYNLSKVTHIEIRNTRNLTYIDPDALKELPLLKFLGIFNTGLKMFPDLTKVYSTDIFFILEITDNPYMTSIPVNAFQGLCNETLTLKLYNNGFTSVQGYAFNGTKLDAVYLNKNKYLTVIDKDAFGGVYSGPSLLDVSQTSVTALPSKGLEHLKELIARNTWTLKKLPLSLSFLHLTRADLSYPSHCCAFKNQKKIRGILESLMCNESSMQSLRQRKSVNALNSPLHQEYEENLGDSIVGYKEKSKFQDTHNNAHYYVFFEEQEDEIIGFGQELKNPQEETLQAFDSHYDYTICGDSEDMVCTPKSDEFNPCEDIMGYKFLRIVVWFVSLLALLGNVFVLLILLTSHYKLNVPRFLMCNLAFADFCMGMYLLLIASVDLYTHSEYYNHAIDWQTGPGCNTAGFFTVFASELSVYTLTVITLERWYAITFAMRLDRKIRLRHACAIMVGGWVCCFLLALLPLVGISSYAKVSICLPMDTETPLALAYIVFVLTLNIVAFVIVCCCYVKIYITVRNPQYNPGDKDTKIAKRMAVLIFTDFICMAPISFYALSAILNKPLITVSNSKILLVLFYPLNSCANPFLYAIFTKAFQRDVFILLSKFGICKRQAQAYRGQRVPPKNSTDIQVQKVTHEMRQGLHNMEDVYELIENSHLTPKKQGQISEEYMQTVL
# Outline: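 TSHR-HEK293 cells in agonist mode, 30 min room-temperature step, then cAMP measured by competitive HTRF (cAMP-d2 with anti-cAMP cryptate) after 1 h at room temperature. Tested at 15 concentrations in triplicate.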
# [6] = qHTS assay to identify small molecule agonists of the hypoxia (HIF-1) signaling pathway - cell viability counter screen (AID 1224844; calls by dose curve; further: nearly all actives have a fitted effect of over 50% in size; further: potency means the concentration at half of the fitted maximal effect)
# Outline: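 Tox21 10K compounds were added to HRE-bla ME-180 cells (0.5% dialyzed FBS) and incubated 17 hrs at 37C; ATP-based CellTiter-Glo luminescence then reported cell viability in the same wells.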
# [7] = qHTS assay to identify small molecule agonists of H2AX (AID 1224845; active means well fitted activation curve with a large enough effect in the signal ratio in the repeat runs, not every such curve was filed as active; the % refers to the signal ratio; further: potency means the concentration at half of the fitted maximal effect)
# Outline: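 Wild-type CHO-K1 cells, plated overnight, exposed 3hr at 37C to 15 concentrations (0.76% DMSO final). Lysed, then HTRF anti-pH2AX (S139) cryptate and anti-H2AX-d2 antibodies, 24 hr room temperature; 665/620 nm emission read.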
# [8] = qHTS assay to identify small molecule agonists of the hypoxia (HIF-1) signaling pathway (AID 1224846; active means well fitted activation curve with a large enough effect in the signal ratio in the repeat runs, not every such curve was filed as active; the % refers to the signal ratio)
# Outline: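 Steps: seed ME-180 HRE-bla cells (2,000/well, 0.5% dialyzed FBS); incubate 5 hrs at 37C; pin-transfer compounds or DMSO; incubate 17 hrs; add LiveBLAzer B/G substrate CCF4-AM; measure reporter activation by FRET.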
# [9] = qHTS RealTime-Glo MT Cell Viability Assay in HepG2 cells - 24 hour (AID 1224867); further: nearly all actives have a fitted effect of over 50% in size
# Outline: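 Tox21 10K library screened in qHTS format on HepG2 cells carrying RealTime-Glo reagents. Compounds were added after a 5 h preincubation, and the luminescent signal from continuous culture was measured repeatedly during 40 h treatment.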
# [10] = qHTS RealTime-Glo MT Cell Viability Assay in HEK293 cells - 32 hour (AID 1224868); further: nearly all actives have a fitted effect of over 50% in size; further: potency means the concentration at half of the fitted maximal effect
# Outline: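 Luminescence generated by NanoLuc from substrate produced by living HEK293 cells served as the viability signal. Each value reflects the reading at its stated time point during continuous 40 h compound exposure at 37 C.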
# [11] = A CellTox Green Cytotoxicity Assay to monitor cytotoxicity in HEK293 cells - 0 hour (AID 1224869); further: nearly all actives have a fitted effect of over 50% in size
# Outline: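 Cytotoxicity was tracked continuously in HEK293 cells by a DNA-binding dye excluded from viable cells. Compounds were transferred in DMSO 5 h after seeding; fluorescence was recorded at intervals up to 40 h.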
# [12] = qHTS RealTime-Glo MT Cell Viability Assay in HepG2 cells - 40 hour (AID 1224870); further: nearly all actives have a fitted effect of over 50% in size; further: potency means the concentration at half of the fitted maximal effect
# Outline: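 HepG2 cells (600/well) mixed with RealTime-Glo MT reagent, settled 5 h at 37 C/5% CO2 before compound addition. Nonlytic NanoLuc luminescence from viable-cell prosubstrate reduction read repeatedly during 40 h treatment at 37 C.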
# [13] = qHTS assay to identify small molecule antagonists of the estrogen related receptor signaling pathway with the pleiotropic PPARgamma coactivator (PGC) from Tox21 10K library (AID 1224841; call rule not given here)
# Outline: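 Antagonism in this quantitative HTS is taken from loss of luciferase signal in PGC/ERR cells. Cells (2,000/well) are treated with compounds in DMSO after a 6 h settling period and read by One-Glo luminescence after 18 h.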
# [14] = qHTS assay to identify small molecule agonists of the estrogen related receptor signaling pathway with the pleiotropic PPARgamma coactivator (PGC) from Tox21 10K library (AID 1224842); further: nearly all actives have a fitted effect of over 15% in size
# Outline: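 PGC/ERR reporter cell line, 2,000 cells per well, incubated 6 h at 37 C before 23 nL compound in DMSO was added. After 18 h at 37 C, One-Glo luminescence read following 30 min at room temperature.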
# [15] = qHTS assay to identify small molecule agonists of H2AX - cell viability counter screen (AID 1224847; calls by dose curve; further: nearly all actives have a fitted effect of over 30% in size; further: potency means the concentration at half of the fitted maximal effect)
# Outline: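 Read-out: CellTiter-Glo luminescence, 30 min RT. Cells: wild-type CHO-K1, 1000/well, 10% FBS, plated overnight at 37C. Treatment: 15 concentrations, 3 hr, 37C, 0.76% DMSO.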
# [16] = qHTS assay to identify small molecule antagonists of the estrogen related receptor (ERR) signaling pathway from Tox21 library (AID 1224848); further: nearly all actives have a fitted effect of over 50% in size; further: potency means the concentration at half of the fitted maximal effect
# Outline: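 ERR reporter cell line (from NTP) seeded 2,000 cells/well, rested 6 h at 37 C/5% CO2, then pin-dosed with compounds in DMSO. After 18 h at 37 C, ONE-Glo added; luminescence read after 30 min at room temperature.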
# [17] = molecular target: Nuclear receptor subfamily 1 group I member 3 (Homo sapiens) (UniProt Q14994); assay: qHTS assay to identify small molecule antagonists of the constitutive androstane receptor (CAR) signaling pathway (AID 1224838); further: nearly all actives have a fitted effect of over 40% in size; further: potency means the concentration at half of the fitted maximal effect
# Sequence of Nuclear receptor subfamily 1 group I member 3 (Homo sapiens) (Q14994 whole entry, looked up): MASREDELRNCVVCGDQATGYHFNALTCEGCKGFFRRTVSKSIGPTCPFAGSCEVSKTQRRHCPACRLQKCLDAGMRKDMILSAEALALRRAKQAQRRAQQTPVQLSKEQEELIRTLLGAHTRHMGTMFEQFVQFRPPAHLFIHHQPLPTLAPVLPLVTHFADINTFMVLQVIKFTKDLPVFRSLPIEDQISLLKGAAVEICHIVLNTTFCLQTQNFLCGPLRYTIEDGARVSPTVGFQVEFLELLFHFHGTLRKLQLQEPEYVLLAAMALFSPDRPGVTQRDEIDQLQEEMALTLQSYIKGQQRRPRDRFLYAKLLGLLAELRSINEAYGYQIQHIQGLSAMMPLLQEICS
# Outline: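 Compounds were titrated across 15 concentrations onto HepG2 cells double-stably expressing hCAR and a CYP2B6-2.2kb reporter, together with 50 nM CITCO (final). After 24 h at 37 C, luciferase activity was measured by luminescence.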
# [18] = qHTS assay to identify small molecule antagonists of the estrogen related receptor signaling pathway with the pleiotropic PPARgamma coactivator (PGC) from Tox21 10K library - cell viability counter screen (AID 1224840; active means well fitted cell-killing curve with a large enough effect in the repeat runs, not every such curve was filed as active; further: nearly all actives have a fitted effect of over 40% in size; further: potency means the concentration at half of the fitted maximal effect)
# Outline: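 Step one, plate 2,000 PGC/ERR cells per well; step two, incubate 6 h at 37 C/5% CO2; step three, pin-transfer compounds; step four, incubate 17.5 h; step five, add CellTiter-Fluor and read fluorescence after 30 min.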
# [19] = molecular target: Nuclear receptor subfamily 1 group I member 3 (Homo sapiens) (UniProt Q14994); assay: qHTS assay to identify small molecule agonists of the constitutive androstane receptor (CAR) signaling pathway (AID 1224839); further: nearly all actives have a fitted effect of over 15% in size; further: potency means the concentration at half of the fitted maximal effect;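 on activation: HepG2 cells stably carrying human CAR and a CYP2B6 luciferase reporter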
# Outline: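 In this screen, CAR-driven CYP2B6 promoter activity is measured by luminescence in HepG2-CYP2B6-hCAR cells after 24 h with test compounds and 0.75 uM PK11195 (final concentration).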
# [20] = qHTS assay to identify small molecule agonists of the estrogen related receptor (ERR) signaling pathway from Tox21 library (AID 1224849; calls by dose curve; further: nearly all actives have a fitted effect of over 15% in size); conditions: ERR reporter cell line, ONE-Glo luciferase, 18 h; at 92.4 µM (top of the series) unless noted
# Outline: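 Agonist signal is luciferase luminescence from an ERR reporter cell line treated 18 h at 37 C with DMSO-dissolved compounds, read 30 min after ONE-Glo addition at room temperature.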
SMILES,Potency [1],Potency [2],Potency [3],Potency [4],Potency [5],Potency [6],Potency [7],outcome [8],Potency [9],Potency [10],Potency [11],Potency [12],Potency [13],Potency [14],Potency [15],Potency [16],Potency [17],Potency [18],Potency [19],"activity change, positive = activation [20]"
BrCCCCBr,inactive,inactive,inactive,inactive,inactive,inactive,inactive,inactive,inactive,inactive,inactive,inactive,,,,,,,,
S=C=NCc1ccccc1,inactive,inactive,inactive,,inactive,inactive,inactive,,inactive,44.1 µM (active),inactive,inactive,inactive,inactive,inactive,inactive,,,,
Nc1ccc(N=Nc2ccc(-c3ccc(N=Nc4c(S(=O)(=O)O)cc5cc(S(=O)(=O)O)c(N=Nc6ccccc6)c(O)c5c4N)cc3)cc2)c(N)c1,31.3 µM (active),20.4 µM (active),inactive,,,inactive,,inactive,inactive,inactive,inactive,inactive,,,,,inactive,,,
CCn1cc[n+](C)c1,inactive and 30.9 µM (active),inactive,,,,inactive,inactive,inactive,inactive,inactive and 1.75 µM (active),,inactive and 44 µM (active),,,inactive and 102 µM (active),,,inactive and 55 µM (active),,
CCCCN(N=O)C(=N)N[N+](=O)[O-],inactive,inactive,,inactive,inactive,,103 µM (active),inactive,inactive,,,inactive,,,,,31.3 µM (active),,inactive,
CN1C(=O)C(O)N=C(c2ccccc2)c2cc(Cl)ccc21 (stereo not given),inactive,inactive,inactive,inactive,,,inactive,,inactive,,inactive,inactive,inactive,inactive,inactive,inactive,,,,
BrCC(Br)C1CCC(Br)C(Br)C1 (stereo not given),inactive,inactive,,inactive,48.3 µM (active),inactive,inactive,inactive,inactive,,inactive,inactive,,,,,inactive,inactive,,
O=C1C(Cl)C(CCl)CN1c1cccc(C(F)(F)F)c1 (stereo not given),inactive,,inactive,inactive,,inactive,inactive,inactive,inactive,24.5 µM (active),inactive,inactive,,inactive,,,inactive,inactive,inactive,-29.4% (inactive)
COc1cc(Cl)c(OC)cc1Cl,inactive,,inactive,inactive,,inactive,inactive,inactive,inactive,inactive,inactive,inactive,inactive,,inactive,inactive,,inactive,,0.702% (inactive)
[O-][Cl+]O,inactive,,inactive,inactive,,inactive,inactive,inactive,inactive,inactive,inactive,inactive,inactive,inactive,inactive,inactive,,inactive,,8.47% (inactive)
C=CC(=O)OC,inactive,,,inactive,inactive,inactive,inactive,inactive,inactive,inactive,inactive,inactive,,,inactive,,inactive,inactive,inactive,
CNP(=O)(OC)Oc1ccc(C(C)(C)C)cc1Cl (stereo not given),inactive,,inactive,inactive,,inactive,inactive,inactive,inactive,,inactive,inactive,inactive,,,48.6 µM (active),inactive,inactive,,-37.4% (inactive)
NCCCNCCCN,inactive,,inactive,inactive,inactive,inactive,inactive,,inactive,inactive,inactive,inactive,,,inactive,,inactive,inactive,,
CC1(C)[C@H](C=C(Cl)Cl)[C@@H]1C(=O)O[C@@H](C#N)c1cccc(Oc2ccccc2)c1,inactive,,inactive,inactive,,inactive,inactive,inactive,inactive,inactive,inactive,inactive,,,inactive,,inactive,inactive,,
CCOC(=O)C(Cl)C(C)=O (stereo not given),inactive,,inactive,inactive,inactive,,inactive,inactive,inactive,inactive,,inactive,,,inactive,,,inactive,,
Cc1ccccc1C(=O)Nc1cccc(OC(C)C)c1,inactive,,,inactive,inactive,27.5 µM (active),inactive,,inactive,,inactive,inactive,,,,,inactive,inactive,,
CC(C)=CCOc1c2occc2cc2ccc(=O)oc12,,inactive,inactive,inactive,,inactive,inactive,,,inactive,inactive,inactive,inactive,inactive,inactive,inactive,inactive,inactive,10.6 µM (active),
C=CC(=O)OCC(C)O (stereo not given),inactive,,inactive,inactive,inactive,,inactive,,inactive,,inactive,inactive,inactive,inactive,inactive,inactive,inactive,,inactive,
O=C1c2ccccc2C(=O)C1C(=O)C(c1ccccc1)c1ccccc1,,inactive,inactive,inactive,inactive,,,,inactive,inactive,inactive,inactive,,inactive,inactive,,inactive,inactive,inactive,-7.49% [at 42.5 µM] (inactive)
c1ccc(C2CC2)c(OCC2=NCCN2)c1,inactive,,,inactive,,inactive,inactive,inactive,inactive,inactive,inactive,inactive,inactive,inactive,inactive,inactive,,,,4.99% [at 42.5 µM] (inactive)
CCCCCCCCCC(=O)O[C@H]1CC[C@H]2[C@@H]3CCC4=CC(=O)CC[C@@H]4[C@H]3CC[C@]12C,inactive,,inactive,inactive,,inactive,inactive,,inactive,inactive,inactive,inactive,,,inactive,,inactive,inactive,inactive,
C[N+](C)(C)CCCl,inactive,,inactive,inactive,inactive,inactive,inactive,,inactive,inactive,,inactive,inactive,inactive,inactive,inactive,,,,3.38% (inactive)
